Bioassay records from PubChem.
Shown are actives, neighbours in structure and some others; about 6.1% of the full set was active somewhere.
TGFb SMAD3 inh – TGF-b pathway inhibition. HepG2 CAGA-GFP TGF-b/SMAD3 reporter, GFP fluorescence, 18 h; TGF-beta stimulated, 500 pg/mL final. Potency, µM (doses to about 46.1 µM), inactives show at the highest dose activity, negative = inhibition, usual class: inhibitors. 1.2% of 410,000 active; also: % is scaled to controls: 0 for no effect and ±100 for the full control effect; nearly all actives have a fitted effect of over 65% in size
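Inhibition was scored as loss of TGF-beta-induced (500 pg/mL final, 18 hours, 37 degrees C) GFP in HEPG2 cells carrying a CAGA-GFP reporter, in DMEM with 1% FBS. Well GFP was summed per cell; Activity was normalised to unstimulated and stimulated DMSO wells, then concentration-response fitting.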
Gal4-VP16 FLuc – Gal4-VP16 reporter inhibition counter-screen. Drosophila S2 Gal4-VP16 UAS-luciferase, luminescence, 20 h. Potency, µM (highest dose often 53.6 µM), for inactives: at the highest dose activity, negative = inhibition, actives largely listed as inhibitors. 3.5% of 310,000 active. AID 2546;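 also: Gal4-VP16 expression switched on by copper sulfate through the metallothionein promoter; % is scaled to controls: 0 for no effect and ±100 for the full control effect; nearly all actives have a fitted effect of over 50% in size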
RORg inh – blocks mouse ROR gamma transcriptional activity. P51450. Drosophila S2 Gal4-RORgamma UAS-luciferase reporter, 20 h. Potency, µM (top dose mostly 53.6 µM), without a hit: at the top dose activity change, negative = inhibition, hits mostly inhibitors. 5.4% of 310,000 active. AID 2551; also: % is scaled to controls: 0 for no effect and ±100 for the full control effect; nearly all actives have a fitted effect of over 60% in size
Target sequence (P51450 whole entry, looked up, the tested form may be a part): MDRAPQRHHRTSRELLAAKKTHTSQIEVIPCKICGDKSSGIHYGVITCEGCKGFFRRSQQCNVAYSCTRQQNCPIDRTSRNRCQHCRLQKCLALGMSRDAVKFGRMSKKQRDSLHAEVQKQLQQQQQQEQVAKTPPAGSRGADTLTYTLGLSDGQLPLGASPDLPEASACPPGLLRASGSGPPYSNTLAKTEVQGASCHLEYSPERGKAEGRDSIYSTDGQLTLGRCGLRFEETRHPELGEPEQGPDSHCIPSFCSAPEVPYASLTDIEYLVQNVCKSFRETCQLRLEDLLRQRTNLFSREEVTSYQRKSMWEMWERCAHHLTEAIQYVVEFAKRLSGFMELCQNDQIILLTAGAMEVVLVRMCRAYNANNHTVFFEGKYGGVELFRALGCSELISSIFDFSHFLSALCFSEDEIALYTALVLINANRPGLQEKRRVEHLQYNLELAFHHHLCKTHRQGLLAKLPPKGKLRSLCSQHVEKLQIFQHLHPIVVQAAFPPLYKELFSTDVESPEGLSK
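Using a luciferase readout, inhibitors were identified by reduced reporter activity in Drosophila cells coexpressing a copper-inducible Gal4–ROR gamma fusion and UAS-driven Photinus luciferase, incubated 20 hr after 700 uM copper sulfate.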
HepG2 tox-1 – counter-screen for TGF-b inhibitors: cytotoxicity in HepG2 cells; Potency, µM (titrated, usually from 46.1 µM), inactives show at the highest dose activity change, negative = cytotoxicity, usual class: cytotoxic; HepG2 CAGA-GFP viability, ATP luminescence, 18 h; 0.76% of 410,000 active; AID 588856
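HepG2 CAGA-GFP cells (1000/well, DMEM with 1% FBS) received compound, then TGF-beta at 500 pg/mL final, and were incubated 18 hours at 37 degrees C. Viability was read by CellTiter-Glo luminescence. Media-only wells were set as complete cell-killing and DMSO as no toxicity.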
ATXN2 expr inh – reduces ATXN2 reporter expression in HEK-293 cells; HEK-293 ATXN2-luciferase reporter, luminescence, 24 h; Potency, µM (doses to about 57 µM), for the others: at the top dose activity change, negative = inhibition, usual class: inhibitors; 0.72% of 360,000 active; also: % is scaled to controls: 0 for no effect and ±100 for the full control effect; nearly all actives have a fitted effect of over 55% in size
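ATXN2-luciferase reporter cells (luciferase flanked by upstream and downstream ATXN2 gene portions) were treated 24 h at 37 °C with compounds at up to 57 uM. SteadyGlo luminescence gave expression; GF-AFC fluorescence gave viability.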
S2 tox – cell viability loss in ATXN counter-screen; 0.49% of 400,000 active; S2 cells (HEK-293 line with an ATXN2-luciferase reporter) viability, CellTiter-Fluor protease fluorescence, 24 h; AID 651635; Potency, µM (highest dose often 56.7 µM), hits mostly cytotoxic; also: nearly all actives have a fitted effect of over 40% in size
TGFb confirm – TGF-b pathway inhibition, cherry-pick retest | 63% of 1,600 active | HepG2 CAGA-GFP TGF-b reporter, GFP fluorescence, 18 h; cells stimulated with TGF-beta, 500 pg/mL | shares compounds with TGFb SMAD3 inh | Potency, µM (top dose mostly 46.1 µM), inactives show at the highest dose activity, negative = inhibition, usual class: inhibitors | AID 720534; also: % is scaled to controls: 0 for no effect and ±100 for the full control effect; nearly all actives have a fitted effect of over 65% in size
HepG2 tox-2 – counter-screen for TGF-b inhibitors: cytotoxicity in HepG2 cells | shares compounds with TGFb SMAD3 inh | HepG2 CAGA-GFP viability, ATP luminescence, 18 h; cells stimulated with TGF-beta, 500 pg/mL | Potency, µM (titrated, usually from 46.1 µM), for the others: at the top dose activity, negative = cytotoxicity, usual class: inhibitors | 27% of 1,600 active; also: % is scaled to controls: 0 for no effect and ±100 for the full control effect; nearly all actives have a fitted effect of over 70% in size
TGFb CCL64 inh – blocks TGF-b signaling in CCL64 reporter cells; shares compounds with TGFb SMAD3 inh; CCL64 CAGA-GFP reporter, TGF-b stimulated, GFP fluorescence, 18 h; Potency, µM (highest dose often 46.1 µM), without a hit: top-dose activity, negative = inhibition, hits mostly inhibitors; 41% of 1,600 active; AID 720536; also: nearly all actives have a fitted effect of over 65% in size
TGFb COP inh – blocks TGF-b signaling in HepG2 COP reporter. Potency, µM (top dose mostly 46.1 µM), without a hit: top-dose activity, negative = inhibition, most hits filed as inhibitors. 3% of 1,600 active. HepG2 COP-GFP TGF-b reporter, GFP fluorescence, 18 h; cells stimulated by added recombinant TGF-beta. shares compounds with TGFb SMAD3 inh; also: nearly all actives have a fitted effect of over 70% in size
An asterisk follows results filed as active; i = inactive; ? = inconclusive; · = not tested or not shown; ! = not active in a repeat. Calls follow the shape of the dose curve; as a rule, active = well fitted curve in the direction sought with a large enough effect; inconclusive = small, poorly fitted or top-dose-only effect, or another doubt; inactive = no such curve, though single readings can be large; an effect the other way counts as inactive or inconclusive. Potency is read from the fitted curve at half-maximal effect.

SMILES	TGFb SMAD3 inh	Gal4-VP16 FLuc	RORg inh	HepG2 tox-1	ATXN2 expr inh	S2 tox	TGFb confirm	HepG2 tox-2	TGFb CCL64 inh	TGFb COP inh
C[C@@H]1CN([C@@H](C)CO)S(=O)(=O)c2ccc(Br)cc2O[C@H]1CN(C)C(=O)Nc1ccc(C(F)(F)F)cc1	?	·	·	16%	?	·	·	·	·	·
COc1ccc(Cl)cc1Cn1c(C)c(C(=O)NCc2ccc(F)cc2)sc1=O	14µM*	·	·	2%	-38%	i	?	-21%	?	7%
O=C1OCCC1Sc1nnc(-c2ccc(O)cc2)o1 (stereo not given)	6%	2%	15%	10%	-4%	i	·	·	·	·
CCCCn1nnnc1C(c1cccc2ccccc12)N1CCN(C/C=C/c2ccccc2)CC1 (stereo not given)	11µM*	·	·	-6%	?	?	?	?	?	56%
CCSc1nsc(NC(=O)Nc2cccc(F)c2)n1	7.1µM*	?	?	-41%	?	?	7.3µM*	6.5µM*	?	104%
Nc1nonc1-n1nnc(C(=O)N/N=C/c2ccccc2)c1CN1CCc2ccccc21	-7%	-7%	-8%	-5%	-19%	i	·	·	·	·
FC(F)(F)c1nc2ccccc2n2c(-c3ccc(Cl)cc3)nnc12	4.5µM*	-11%	27%	-32%	-24%	i	5.2µM*	?	12%	66%
CCCCOC(=O)Nc1ccc(S(=O)(=O)Nc2ccc([N+](=O)[O-])cc2)cc1	7.9µM*	?	?	-9%	13%	i	?	-6%	-14%	-9%
O=S(=O)(c1ccc(-c2cc(C(F)(F)F)on2)s1)N1CCN(c2ccc(F)cc2)CC1	0%	·	·	-11%	·	·	·	·	·	·
CCC(=O)N1CCN(c2nc3ccccc3s2)CC1	-11%	7%	?	10%	5%	i	·	·	·	·
Cc1cc(C)nc(-n2nc(C)cc2NC(=O)CN2CCC(C)CC2)n1	16µM*	?	?	-18%	-4%	i	?	-17%	-12%	-21%
Cc1oc(-c2cccc(Cl)c2)nc1CN1CCC(C(=O)NCCc2ccc(Cl)cc2)CC1	-1%	·	·	-16%	1%	i	·	·	·	·
Clc1ccc2nc(-c3ccco3)c(Cc3ccccc3)n2c1	11µM*	·	·	-19%	-28%	?	15µM*	?	?	19%
O=[N+]([O-])c1ccc(S(=O)(=O)c2ccccc2)nc1	2.5µM*	3.5µM*	?	14µM*	·	·	4.1µM*	5.8µM*	3.3µM*	8.2µM*
C(=C\c1ccccc1)/CN1CCN(C(c2ccccc2)c2nnnn2C2CCCCC2)CC1 (stereo not given)	-6%	·	·	-1%	10%	i	·	·	·	·
Oc1ccc(CN2CCC(Cc3ccccc3)CC2)c2cccnc12	7.1µM*	4.5µM*	2.2µM*	-38%	?	i	?	?	2.6µM*	19%
N=c1n(CC(=O)c2ccc([N+](=O)[O-])cc2)c2ccccc2n1Cc1ccccc1	-1%	2%	-24%	-27%	?	?	·	·	·	·
Cc1ccc2sc(N(CCCN(C)C)C(=O)CCS(=O)(=O)c3ccccc3)nc2c1C	5.6µM*	?	?	6.3µM*	?	·	?	?	3.3µM*	?
Cc1ccc(S(=O)(=O)N2CCc3ccccc3C2)cc1	?	-4%	3%	-9%	·	i	·	·	·	·
Cc1ccc(SC[C@H](C)CN2CC[C@H](C(C)(C)C)CCC2=O)cc1	10µM*	-8%	17%	11µM*!	-19%	i	?	?	21µM*	27%
CCOc1ccccc1C(=O)Nc1nc2c(s1)CC(C)CC2 (stereo not given)	-2%	·	·	-46%	47%	i	·	·	·	·
O=C(NC(=S)Nc1ccc(-c2ccccc2)cc1)c1ccccc1	-10%	·	·	-10%	3%	i	·	·	·	·
O=C1CCCN1CCCNc1nc(NCc2cccs2)nc2ccsc12	10µM*	·	·	-24%	-28%	?	6.5µM*	?	?	68%
Cc1ccc(Nc2nc(NCc3cccs3)nc3ccsc23)c(C)c1	13µM*	·	·	-26%	?	?	6.5µM*	?	?	58%
CC[C@]12c3[nH]c4ccc(Cl)cc4c3CCN1C(=O)[C@@H](CC(=O)NCc1cccc(C(F)(F)F)c1)C[C@@H]2C(=O)N1CCN(C(=O)C2CC2)CC1	14µM*	·	·	-8%	?	?	-77%	?	?	61%
CCN(CC)c1ccc(Nc2nc(N3CCOCC3)c3ccccc3n2)cc1	10µM*	11µM*	-42%	-94%	-35%	i	?	21µM*	?	30%
CCc1cccc(C)c1NC(=O)C1CCN(S(=O)(=O)Cc2ccccc2)CC1	0%	·	·	1%	-7%	?	·	·	·	·
